Reference: PubChem BioAssay
Active and inactive are the calls of the source. Unless noted, the rule behind the calls is not given here.

How the values were obtained:
[1] = A549 cell viability effects, profiling panel, calcein-AM fluorescence, 48 h, basal (AID 1162); details: higher = more signal; note: test concentration not given here
[2] = adipocyte viability effects, profiling panel, cell-based, 3T3-L1 adipocytes, calcein-AM fluorescence, 48 h, basal (AID 1163); details: 3T3-L1 adipocytes viability, higher = more signal; note: test concentration not given here
[3] = HepG2 cell viability effects, profiling panel, calcein-AM fluorescence, 48 h, basal (AID 1164); details: higher = more signal; note: test concentration not given here
[4] = MM1S cell viability effects, profiling panel, calcein-AM fluorescence, 48 h, basal (AID 1165); details: higher = more signal;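 note: viability of MM1S multiple myeloma cells under basal unstimulated conditions; test concentration not given here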
[5] = basal RPMI8226 viability, no added stimulus, profiling panel, cell-based, calcein-AM fluorescence, 48 h, PK04 Diversity Set (AID 1166); details: RPMI8226 myeloma viability, higher = more signal;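 note: cells grown under basal conditions without added stimulus; test concentration not given here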
[6] = basal HepG2 mitochondrial membrane potential changes, profiling panel, cell-based, JC-1 fluorescence, 24 h, 100 nL compound (AID 1167); details: higher = more signal; note: test concentration not given here
[7] = basal 3T3-L1 adipocyte mitochondrial potential changes, profiling panel, cell-based, JC-1 fluorescence, 3T3-L1 adipocytes, 24 h, 100 nL compound (AID 1168); details: JC-1 mitochondrial fluorescence, higher = more signal, called active from +8 up or from −8 down; note: test concentration not given here
[8] = basal RPMI8226 mitochondrial membrane potential changes, profiling panel, cell-based, JC-1 fluorescence, 24 h, 100 nL compound (AID 1169); details: RPMI8226 myeloma, JC-1 mitochondrial potential fluorescence, higher = more signal; note: test concentration not given here
[9] = basal MM1S mitochondrial membrane potential changes, profiling panel, cell-based, JC-1 fluorescence, 24 h, 100 nL compound (AID 1170); details: higher = more signal; note: test concentration not given here
[10] = A549 lung cancer cell viability effects, profiling panel, resazurin fluorescence, 24 h, PK04 Diversity Set (AID 1171); details: higher = more signal, called active from +8 up or from −8 down; note: test concentration not given here
[11] = HepG2 liver cancer cell viability effects, profiling panel, resazurin fluorescence, 24 h, PK04 Diversity Set (AID 1172); details: higher = more signal; note: test concentration not given here
[12] = basal S. cerevisiae growth modulation, no modifier, primary screen, OD600, strain BY4716, 24 h, basal condition (AID 1173); details: OD600, 24 h, higher = more signal, called active from +8 up or from −8 down
[13] = MM1S myeloma cell viability, profiling panel, resazurin fluorescence, basal, 24 h, PK04 Diversity Set (AID 1174); details: higher = more signal, called active from +8 up or from −8 down;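 note: MM1S multiple myeloma cell line; test concentration not given here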
[14] = target: Dihydroorotate dehydrogenase (quinone), mitochondrial (Plasmodium falciparum (isolate 3D7)) (UniProt Q08210); experiment: PfDHODH enzyme inhibitors, primary screen, biochemical, C-terminal His tag, absorbance 600 nm (AID 1175); details: DCIP absorbance 600 nm, higher = more signal, called active from +8 up or from −8 down;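 note: recombinant parasite enzyme with a five histidine tag at its C terminus; test concentration not given here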
[15] = P. aeruginosa biofilm formation inhibitors, primary screen, strain PAO1, LB-PBS medium, absorbance 600 nm (AID 1176); note: test concentration not given here; details: P. aeruginosa PAO1 growth/biofilm, A600, 12 h; higher = more signal
[16] = S. cerevisiae RM11-1a growth modifiers, primary screen, strain RM11-1a, OD600, basal, 24 h (AID 1177); details: OD600, 24 h, higher = more signal, called active from +8 up or from −8 down;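 note: cultures grown under basal conditions with no added stressor; test concentration not given here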
[17] = E. coli acrAB mutant growth effects, primary screen, E. coli filamentation inducers, strain DRC39, OD650, 24 h (AID 1178); details: higher = more signal, called active from +8 up or from −8 down;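 note: growth measured as culture turbidity by optical density at 650 nm; test concentration not given here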
[18] = E. coli acrAB mutant growth effects, primary screen, E. coli filamentation inducers, strain DRC39, OD650, 48 h (AID 1179);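 note: screen aims at cell division blockers that make cells filament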; details: E. coli DRC39 delta-acrAB growth, higher = more signal, called active from +8 up or from −8 down
[19] = RPMI8226 myeloma cell viability, profiling panel, resazurin fluorescence, basal, 24 h, PK04 Diversity Set (AID 1180); details: higher = more signal;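 note: RPMI8826 multiple myeloma cell line at 5000 cells per well; test concentration not given here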
[20] = target: E3 ubiquitin-protein ligase XIAP (Homo sapiens) (UniProt P98170); experiment: XIAP binders, primary screen, biophysical, small-molecule microarray, fluorescence 635 nm (AID 1181); details: small-molecule microarray binding, higher = more signal;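 note: score merges 667 nm emission and signal to noise over triplicate slides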
E3 ubiquitin-protein ligase XIAP (Homo sapiens), sequence (P98170 whole entry, looked up): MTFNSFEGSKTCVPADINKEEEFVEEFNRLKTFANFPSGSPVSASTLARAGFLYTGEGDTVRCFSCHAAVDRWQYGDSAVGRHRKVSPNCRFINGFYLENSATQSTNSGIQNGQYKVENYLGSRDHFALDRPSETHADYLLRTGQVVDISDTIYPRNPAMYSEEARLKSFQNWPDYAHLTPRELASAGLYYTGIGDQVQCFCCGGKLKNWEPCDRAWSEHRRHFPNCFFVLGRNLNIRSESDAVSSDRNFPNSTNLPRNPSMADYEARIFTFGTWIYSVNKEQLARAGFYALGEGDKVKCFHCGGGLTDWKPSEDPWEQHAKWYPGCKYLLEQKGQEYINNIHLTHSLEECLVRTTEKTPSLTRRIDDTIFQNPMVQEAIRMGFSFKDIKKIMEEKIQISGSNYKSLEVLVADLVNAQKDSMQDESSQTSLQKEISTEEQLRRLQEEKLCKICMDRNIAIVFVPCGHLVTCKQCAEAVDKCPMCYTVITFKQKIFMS

Dihydroorotate dehydrogenase (quinone), mitochondrial (Plasmodium falciparum (isolate 3D7)), sequence (Q08210 whole entry, looked up): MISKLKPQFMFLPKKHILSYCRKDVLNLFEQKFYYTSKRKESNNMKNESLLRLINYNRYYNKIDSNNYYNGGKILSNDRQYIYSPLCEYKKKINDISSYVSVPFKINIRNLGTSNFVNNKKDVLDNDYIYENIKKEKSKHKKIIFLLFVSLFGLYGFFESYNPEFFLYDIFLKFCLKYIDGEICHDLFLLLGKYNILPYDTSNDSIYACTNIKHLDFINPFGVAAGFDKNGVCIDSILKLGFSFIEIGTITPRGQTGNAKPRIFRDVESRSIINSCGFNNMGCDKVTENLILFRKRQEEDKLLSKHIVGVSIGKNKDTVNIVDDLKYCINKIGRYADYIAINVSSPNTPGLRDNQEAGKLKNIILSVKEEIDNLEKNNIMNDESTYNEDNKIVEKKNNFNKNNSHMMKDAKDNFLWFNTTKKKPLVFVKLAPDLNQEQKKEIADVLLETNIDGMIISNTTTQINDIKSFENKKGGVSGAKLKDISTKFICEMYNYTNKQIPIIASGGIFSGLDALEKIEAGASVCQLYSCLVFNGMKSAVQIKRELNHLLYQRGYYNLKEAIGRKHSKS

Row | SMILES | z-score [1] | z-score [2] | z-score [3] | z-score [4] | z-score [5] | z-score [6] | z-score [7] | z-score [8] | z-score [9] | z-score [10] | z-score [11] | z-score [12] | z-score [13] | composite z-score [14] | z-score [15] | z-score [16] | z-score [17] | z-score [18] | z-score [19] | composite z-score [20]
1 | COc1cccc([C@H]2Oc3ccc(OC)cc3C(=NO[C@@H](C)c3cn([C@H](CO)Cc4ccccc4)nn3)[C@@H]2O)c1 | -0.53 | 1.3 | -0.55 | 0.738 | -0.631 | -1.22 | -1.1 (inactive) | -0.722 | 0.339 | -0.819 (inactive) | -1.02 | -0.0439 (inactive) | -0.162 (inactive) | 0.757 (inactive) | -0.102 (inactive) | -0.0779 (inactive) | -0.712 (inactive) | -2.86 (inactive) | 0.22 | -0.0367
2 | C=CC[C@@H]1C=C[C@H](ON=C2[C@H]3CCn4c(=O)n(-c5ccccc5)c(=O)n4[C@H]3[C@H](O)[C@@H]3O[C@H]23)[C@@H](CO)O1 | -0.547 | -0.203 | -0.683 | -1.21 | -0.997 | -0.568 | -1.65 (inactive) | -0.172 | 0.0203 | -0.674 (inactive) | -0.684 | 0.695 (inactive) | -0.646 (inactive) | 0.329 (inactive) | 0.675 (inactive) | 0.779 (inactive) | 0.207 (inactive) | -0.104 (inactive) | -0.331 | -0.0663
3 | COC(=O)[C@H](C)NC(=O)CCC1CC(OC(=O)NCCc2ccc(F)cc2)CC2(CCCC(COC(=O)NCc3cccc(C(F)(F)F)c3)O2)O1 (stereo not given in full) | -0.925 | 0.704 | -1.69 | -3.48 | -0.416 | -0.15 | -0.835 (inactive) | 0.54 | 0.533 | -0.0257 (inactive) | -0.0701 | 1.05 (inactive) | 0.045 (inactive) | -0.302 (inactive) | 0.59 (inactive) | 0.744 (inactive) | 0.696 (inactive) | 0.602 (inactive) | 0.436 | 0.103
4 | Cc1ccc(S(=O)(=O)NC(CCc2ccccc2)CC(=O)C(C)(C)C)cc1 (stereo not given) | 0.0378 | -0.795 | -0.869 | 0.0642 | -0.156 | -0.696 | -0.255 (inactive) | -0.201 | -0.236 | 1.34 (inactive) | 0.277 | -1 (inactive) | -0.146 (inactive) | 0.0379 (inactive) | 0.143 (inactive) | 0.384 (inactive) | 0.628 (inactive) | 0.274 (inactive) | 0.159 | -0.195
5 | COC(=O)[C@@H]1CC[C@H](C)[C@@H](c2ccc(C)cc2)N1C(=O)c1ccc(C=NOCC[C@@H]2C=C[C@H](OC(C)=O)[C@@H](COC(C)=O)O2)cc1 | -0.521 | 0.556 | -1.13 | -0.958 | -1.32 | -0.674 | -1.67 (inactive) | 0.682 | -0.136 | 0.154 (inactive) | -0.574 | 1.76 (inactive) | -0.761 (inactive) | 1.16 (inactive) | 0.888 (inactive) | 1.98 (inactive) | 0.667 (inactive) | -0.62 (inactive) | -0.337 | -0.291
6 | COC(=O)[C@H](C)NC(=O)CCC1CC(OC(=O)NCCc2ccc(F)cc2)CC2(CCCC(COC(=O)NCCC(C)C)O2)O1 (stereo not given in full) | 1.22 | 0.464 | -0.814 | -3.65 | -0.883 | -0.591 | 0.521 (inactive) | 0.198 | -1.51 | 0.693 (inactive) | -0.666 | -1.27 (inactive) | 0.711 (inactive) | -2.05 (inactive) | 0.675 (inactive) | -1.15 (inactive) | 0.29 (inactive) | -0.947 (inactive) | 0.967 | -0.102
7 | CCc1cc2c(nc1CC)CCN(CCC(C)=NOC[C@H]1O[C@H](c3ccccc3)C=C[C@@H]1Oc1ccc(OC)cc1)C2 | -0.67 | 0.765 | -0.106 | -2.03 | -2.35 | 5.61 | -1.1 (inactive) | -0.0846 | 0.0581 | 0.364 (inactive) | 0.0523 | -1.75 (inactive) | 0.22 (inactive) | -3.81 (inactive) | -0.197 (inactive) | -0.409 (inactive) | -1.58 (inactive) | -1.43 (inactive) | 0.218 | -0.23
8 | CC=CC1=C(CO)C(=O)[C@@H]2O[C@@H]2C1=O | -0.912 | -1.18 | -0.88 | -3.5 | -2.88 | -1.86 | -0.316 (inactive) | -1 | -2.1 | -0.315 (inactive) | -0.714 | -1.37 (inactive) | -1.58 (inactive) | 0.324 (inactive) | 0.827 (inactive) | -1.22 (inactive) | 0.246 (inactive) | 0.537 (inactive) | -0.875 | -0.0498
9 | CCOC(=O)[C@H](Cc1ccccc1)NC(=O)CCC1CC(OC(=O)NCCc2ccc(F)cc2)CC2(CCCC(COC(=O)NCCCN3CCCC3=O)O2)O1 (stereo not given in full) | 1.57 | -0.0501 | 0.43 | 0.356 | -0.335 | 0.668 | -0.182 (inactive) | 0.437 | -1.09 | -0.972 (inactive) | -0.0038 | -0.196 (inactive) | 0.374 (inactive) | -1.73 (inactive) | 0.781 (inactive) | -1.25 (inactive) | -0.198 (inactive) | -0.926 (inactive) | 0.898 | -0.0622
